# Test results reported in PubChem BioAssay (NCI).
# The panel holds about 83,000 compounds, 20% with a hit somewhere; the sample as a whole holds those more often.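 Single-dose data. Exposure time 48 hours. Values below 10 considered active.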 Unmarked numbers belong to inactive results. Active and inactive are the calls of the source.
# Test system: KM12 colon
# Assay: NCI-60 one-dose screen, 48 h (100 = growth as untreated, 0 = no growth, -100 = all killed)
# Conditions: 10 µM unless noted
row,Compound,growth
1,Cc1cc(=O)[nH]c(/C(=N/Nc2ccccc2)C(=O)c2ccc(Cl)cc2)n1,102%
2,COc1cc(C2=NN(C=O)C(c3cccc(Nc4ccnc5cc(Cl)ccc45)c3)C2)cc(OC)c1OC (stereo not given),91%
3,Cc1cc(C(=O)Nc2ccc3cc(CN4CCOCC4)ccc3n2)c(C)n1-c1ccccc1,11%
4,O=C(Nc1cccc(Cl)c1)Nc1cccc(Cl)c1,43.6%
5,COc1cc2c(cc1OC)C(=O)/C(=C/c1cccc(OCC(=O)c3ccccc3)c1)C2,170%
6,CN(C)c1ccc(-n2nc3ccccc3n2)cc1,108%
7,N[C@H](CS)C(=O)O,109%
8,CCOc1cc(/C=C/C(=O)C(C(=O)/C=C/c2ccc(OC(=O)CNc3nnc(C)s3)c(OCC)c2)C(=O)CNc2nnc(C)s2)ccc1OC(=O)CNc1nnc(C)s1,-64.4% (active)
9,CC[C@H]1CN2CCc3cc(OC)c(OC)cc3C2C[C@@H]1CC1NCCc2cc(OC)c(OC)cc21 (stereo not given in full),-37.2% (active)
10,COc1ccc(N2CCN(CC(=O)N3CCN(c4nnc(-c5ccc(Cl)cc5)c(-c5ccc(Cl)cc5)n4)CC3)CC2)cc1,44.7%
11,O=C(COc1ccc(/C=C2\Oc3ccc4ccccc4c3C2=O)cc1)c1ccc(Cl)cc1,99.5%
12,Cc1nn(-c2nc3ccccc3s2)c(C)c1Oc1ccccc1O,63.6%
13,CCSc1ncc(Br)c(Sc2nc(N)nc3nc[nH]c23)n1,79%
14,COc1ccc(C2=NN(C=O)C(c3cccc(Nc4ccnc5cc(Cl)ccc45)c3)C2)cc1 (stereo not given),27.4%
15,CCOC(=O)Nc1ccc2c3c(cccc13)-c1ccccc1-2,18.3%
16,CCCCCCCC[Si](OCC)(OCC)OCC,103%
17,COC(=O)[C@H](Cc1cnc[nH]1)NC(=O)[C@@H](NC(=O)Nc1cc(C(F)(F)F)cc(C(F)(F)F)c1)C(C)C,-94.6% [100 µM] (active)
18,CCOC(=O)c1sc(NC(=O)COc2cccc(/C=C3\CCc4cc(OC)ccc4C3=O)c2)nc1C,34.7%
19,NS(=O)(=O)N(c1cc(C(F)(F)F)cc(C(F)(F)F)c1)C1CCN(Cc2ccc(C(F)(F)F)cc2)CC1,12.9%
20,CCOC(CNCc1cc(C)c2[nH]c3ccccc3c2c1C)OCC,94.4%

row,Compound,growth
1,COc1ccc2cc(-c3nc4ccccc4[nH]3)c(=O)oc2c1,93.8%
2,O=C(O)C1CCN(S(=O)(=O)c2ccc(-c3ccccc3)cc2)CC1,111%
3,CNCCCn1c2c(c3ccc(F)cc3c1=O)C(=O)c1cc(OC)cnc1-2,-0.739% (active)
4,Oc1c(Cl)cc(Cl)c(Cl)c1Cc1c(O)c(Cl)cc(Cl)c1Cl,8.09% (active)
5,COc1cc(/C=N/NC(=O)c2ccc(C(F)(F)F)nc2Nc2cc(Cl)ccc2C)cc(OC)c1OC,108%
6,O=C(Nc1nc2ccc(OC(F)(F)F)cc2s1)c1ccc(F)cc1,2.23% (active)
7,COc1cc(/C(Cl)=C/C=C/C(=O)c2c(C)[n+]([O-])c3ccc(Cl)cc3[n+]2[O-])cc(OC)c1OC,33%
8,COc1ccc2nc(-c3ccc(Cl)cc3)cc(-c3nnc(SCC(=O)Nc4ccc(C(C)=O)cc4)n3-c3ccccc3)c2c1,95.3%
9,CC1Cc2ccccc2N1C(=O)c1ccc(C(=O)c2ccccc2)cc1 (stereo not given),101%
10,O=C(O)c1ccc(CNS(=O)(=O)c2ccc3ccccc3c2)cc1,101%
11,CCCCNCCCN(CCCC)CCCNCCCC,107%
12,CC(=O)Nc1cc(C(c2ccccc2)c2ccccc2)cc(C(c2ccccc2)c2ccccc2)c1C,50.5%
13,C[C@H]1O[C@@H](O[C@H]2[C@@H](O)C[C@H](O[C@H]3[C@@H](O)C[C@H](O[C@H]4CC[C@]5(C)C6C[C@@H](O)[C@]7(C)[C@@H](C8=CC(=O)OC8)CC[C@]7(O)C6CC[C@@H]5C4)O[C@@H]3C)O[C@@H]2C)C[C@H](O)[C@@H]1O (stereo not given in full),-100% (active)
14,CC[N+](CCCCCCCCCC[N+](CC)(c1ccccn1)c1ccccn1)(c1ccccn1)c1ccccn1,5.01% (active)
15,NS(=O)(=O)c1ccc(-n2ncc3c(SCc4ccccc4)ncnc32)cc1,94.1%
16,O=C(CN1CCN(c2ccc(Cl)cc2)CC1)N1CCN(c2nnc(-c3ccc(Cl)cc3)c(-c3ccc(Cl)cc3)n2)CC1,63%
17,Cc1nn(-c2ccccc2)c2nc(N)c(C3=NCCO3)nc12,104%
18,C/C(=C\CCc1ccoc1)CC/C=C(\C)CCCN1CCOCC1,56.9%
19,O=C1c2cccc(NCCN=Cc3ccccc3O)c2C(=O)c2c(NCCN=Cc3ccccc3O)cccc21,6.07% (active)
20,CCCn1c(N)c(C(=O)CNc2ccc(I)cc2)c(=O)[nH]c1=O,43.7%
